The text below walks through data of PubChem BioAssay.

Assay [1] concerns the target Nuclear receptor coactivator 1 (Homo sapiens) (UniProt Q15788). Briefly: NCOA1 GAL4-fusion reporter inhibition – cell-based, luminescence, quadruplicate, confirmation (AID 588820;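 active = mean inhibition above 46.68%, the untreated control wells mean plus 3 SD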;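 also: 0% = DMSO wells and 100% = gossypol 36 µM treated wells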). Conditions: HEK293 GAL4-SRC1 luciferase reporter, at 3.6 µM, stronger effect = higher value. Background: A reporter such as luciferase makes a cellular process visible.
A short description of assay [2]: repression of VP16-driven luciferase reporter – cell-based, luminescence, high throughput, counter-screen for SRC1 inhibitor project (AID 588824). Conditions: cell-based VP16 transactivation luciferase luminescence; at 3.6 µM; stronger effect = higher value.

Structures are written as SMILES. Active and inactive are the calls of the source. Rule as the data show it, unless noted: active = inhibition above about 25%; inactive = the rest.

A word on the inhibition: it is the relative decrease from the control value, in per cent.

Nuclear receptor coactivator 1 (Homo sapiens), sequence (Q15788 whole entry, looked up, the tested form may be a part): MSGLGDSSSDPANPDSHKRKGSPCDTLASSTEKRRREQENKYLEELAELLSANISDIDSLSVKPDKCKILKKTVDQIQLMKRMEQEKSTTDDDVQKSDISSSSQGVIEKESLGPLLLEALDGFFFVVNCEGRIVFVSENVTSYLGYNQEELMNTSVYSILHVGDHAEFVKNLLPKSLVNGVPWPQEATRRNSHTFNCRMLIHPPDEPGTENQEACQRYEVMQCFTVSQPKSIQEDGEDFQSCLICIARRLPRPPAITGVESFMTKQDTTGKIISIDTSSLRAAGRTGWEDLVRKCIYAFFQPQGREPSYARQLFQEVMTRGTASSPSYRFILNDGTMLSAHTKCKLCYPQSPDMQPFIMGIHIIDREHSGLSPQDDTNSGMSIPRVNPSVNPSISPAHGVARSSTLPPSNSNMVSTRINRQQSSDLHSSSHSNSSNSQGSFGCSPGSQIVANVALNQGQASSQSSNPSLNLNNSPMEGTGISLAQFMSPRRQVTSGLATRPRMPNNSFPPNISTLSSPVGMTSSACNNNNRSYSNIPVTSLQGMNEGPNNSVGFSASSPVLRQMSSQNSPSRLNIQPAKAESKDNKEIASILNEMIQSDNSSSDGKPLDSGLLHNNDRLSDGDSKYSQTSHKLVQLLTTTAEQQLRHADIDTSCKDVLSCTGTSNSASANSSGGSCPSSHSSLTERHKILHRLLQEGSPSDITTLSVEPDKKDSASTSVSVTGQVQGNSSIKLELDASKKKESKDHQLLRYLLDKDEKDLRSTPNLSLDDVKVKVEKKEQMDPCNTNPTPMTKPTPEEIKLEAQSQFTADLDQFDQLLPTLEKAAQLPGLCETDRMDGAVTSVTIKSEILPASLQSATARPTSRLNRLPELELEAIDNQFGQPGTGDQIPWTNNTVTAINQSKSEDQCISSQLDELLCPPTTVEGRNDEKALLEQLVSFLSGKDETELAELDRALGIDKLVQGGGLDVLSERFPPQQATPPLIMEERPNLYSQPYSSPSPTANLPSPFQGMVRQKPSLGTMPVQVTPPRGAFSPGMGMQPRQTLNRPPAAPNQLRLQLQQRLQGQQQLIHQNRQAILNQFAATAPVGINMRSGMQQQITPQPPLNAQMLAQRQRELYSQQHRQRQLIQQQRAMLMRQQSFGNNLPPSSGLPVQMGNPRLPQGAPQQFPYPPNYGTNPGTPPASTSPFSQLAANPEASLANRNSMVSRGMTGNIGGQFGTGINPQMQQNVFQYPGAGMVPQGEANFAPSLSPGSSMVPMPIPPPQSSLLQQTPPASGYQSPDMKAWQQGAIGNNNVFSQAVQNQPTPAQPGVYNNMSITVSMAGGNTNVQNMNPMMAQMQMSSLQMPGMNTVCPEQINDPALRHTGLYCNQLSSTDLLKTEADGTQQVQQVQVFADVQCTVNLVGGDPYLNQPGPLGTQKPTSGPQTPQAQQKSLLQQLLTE

With `O=c1cc(N2CCN(c3ccccc3Cl)CC2)[nH]c(=O)n1Cc1ccc(F)cc1`, the values for the inhibition in assay [1] and in assay [2] were -4.06% (inactive) and 16.8% (inactive), respectively.

For `COC(=O)c1ccc2c(c1)NC(=O)c1ccccc1S2`, the inhibition in assay [1] was -8.66% (inactive); in assay [2], -1.54% (inactive).

On to `CN(CC(=O)Nc1ccc(Cl)c(C(F)(F)F)c1)C(=O)C1CC(=O)N(c2ccc3c(c2)OCCO3)C1` (stereo unspecified), for which the inhibition was 17.4% (inactive) in assay [1] and 14% (inactive) in assay [2].

In the case of `CC(C)(C)c1ccc(-n2ncc3c2CCCC3NC(=O)CN2CCOC2=O)cc1` (stereo unspecified), the inhibition in assay [1] was -6.1% (inactive); in assay [2] it was 7.65% (inactive).

On to `COc1cc(C(C)=O)ccc1OCC(=O)Nc1ccccc1N1CCCCC1`, for which the figures for the inhibition in assay [1] and in assay [2] were 9.15% (inactive) and 8% (inactive), respectively.

On to `CCN(C(=O)c1cccc(S(=O)(=O)N(C)C)c1)C12CC3CC(CC(C3)C1)C2`, for which the inhibition in assay [1] was 14.8% (inactive); in assay [2], 19.5% (inactive).

For `CCOc1ccc(-c2nnc3ccc(SCC(=O)NCc4ccco4)nn23)cc1`, the inhibition in assay [1] is -6.9% (inactive); in assay [2], -3.63% (inactive).

`Cc1cccc(N2CC(C(=O)Nc3ccc(S(=O)(=O)Nc4nccs4)cc3)CC2=O)c1C` (stereo unspecified): the inhibition in assay [1] is -14.9% (inactive); in assay [2], -6.59% (inactive).

Turning to `O=C(CNC(=O)c1cccc(F)c1)N/N=C/c1cc(Br)ccc1OC(=O)/C=C/c1ccco1`, the inhibition in assay [1] is 3.9% (inactive); in assay [2], 6.51% (inactive).

As to `N#CC(C#N)=NNc1ccc2cn[nH]c2c1`, the inhibition was 14.6% (inactive) in assay [1] and 31.6% (active) in assay [2].

For the compound `CC(=O)Nc1ccc(NC(=O)C2Cc3c(-c4ccco4)ccnc3O2)cc1` (stereo unspecified), the figures for the inhibition in assay [1] and in assay [2] were 3.04% (inactive) and 8.12% (inactive), respectively.

As to `C(=N\Nc1nc2ccccc2[nH]1)/c1ccc2ncccc2c1`, the figures for the inhibition in assay [1] and in assay [2] were -40.4% (inactive) and -63.6% (inactive), respectively.

For the compound `Cc1cccc(-n2ncc3c2CCCC3NC(=O)CCN2CCCCO2)c1C` (stereo unspecified), the figures for the inhibition in assay [1] and in assay [2] were -0.83% (inactive) and -2.39% (inactive), respectively.

For the compound `COc1ccc(N2CCN(C(=O)c3oc4ccccc4c3NC(=O)CCc3cc(OC)no3)CC2)cc1`, the inhibition in assay [1] was 1.78% (inactive); in assay [2] it was -3.04% (inactive).

With `COc1ccc(Oc2nc3c(c(=O)n(C)c(=O)n3C)n2C)cc1`, the inhibition is 24.8% (inactive) in assay [1] and 16.6% (inactive) in assay [2].

`O=C(CN1C(=O)COc2ccccc21)Nc1ccccc1F`: the inhibition was -26% (inactive) in assay [1] and 1.99% (inactive) in assay [2].

For the compound `O=C(CN1CCN(Cc2ccc(Cl)cc2)C1=O)NCCCN1CCOCC1`, the inhibition in assay [1] was -13.2% (inactive); in assay [2] it was -10.7% (inactive).

On to `O=C(N/N=C/c1coc2ccc(Cl)cc2c1=O)c1ccc(O)cc1`, for which the inhibition was 18.6% (inactive) in assay [1] and 17.8% (inactive) in assay [2].

With `O=C(COc1ccc(Cl)cc1Cl)NN1C(=O)C2C3C=CC(C3)C2C1=O` (stereo unspecified), the inhibition in assay [1] was -1.23% (inactive); in assay [2], -10.4% (inactive).

With `Cc1ccc(OCC(=O)Oc2c(C)cccc2C)cc1C`, the figures for the inhibition in assay [1] and in assay [2] were -3.92% (inactive) and -9.72% (inactive), respectively.

Turning to `CCOc1ncccc1C(=O)NC(C)CCc1ccccc1` (stereo unspecified), the values for the inhibition in assay [1] and in assay [2] were 0.01% (inactive) and -0.39% (inactive), respectively.

Turning to `COc1ccc(N2CCN(C(=O)c3ccc(CS(=O)c4cccc(C)c4)o3)CC2)cc1` (stereo unspecified), the inhibition was -16.2% (inactive) in assay [1] and -2.71% (inactive) in assay [2].

Turning to `Nc1c(C(=O)c2ccccc2)sc2nsc(SCCN3CCCC3)c12`, the inhibition in assay [1] is -0.71% (inactive); in assay [2] it was -2.2% (inactive).

As for `COc1ccc(NC(=O)C2CCN(c3cnccn3)CC2)cc1Cl`, the results for the inhibition in assay [1] and in assay [2] were 1.5% (inactive) and 1.48% (inactive), respectively.

In the case of `CC(C)(C)c1ccc(CC(=O)N2CCC2(C)C(=O)Nc2ccc(F)cc2F)cc1` (stereo unspecified), the inhibition in assay [1] is 1.73% (inactive); in assay [2], 14.4% (inactive).

In the case of `COc1ccccc1NS(=O)(=O)c1cc(NC(=O)C(C)(C)C)ccc1N1CCOCC1`, the inhibition in assay [1] was -45.2% (inactive); in assay [2] it was -32.5% (inactive).

`Cc1nnc(N2CCCC(C(=O)NCc3ccc(OC(C)C)cc3)C2)c2nn(-c3ccccc3)c(C)c12` (stereo unspecified): the inhibition in assay [1] was -12.5% (inactive); in assay [2], -13.1% (inactive).

On to `COc1ccc(-c2cc(C(=O)N(C)CC(=O)Nc3cccc(F)c3)c3ccccc3n2)cc1OC`, for which the inhibition in assay [1] was -19.1% (inactive); in assay [2], -8.17% (inactive).

Turning to `CN(Cc1cccs1)C(=O)CN1CCN(S(=O)(=O)c2ccc3c(c2)OCCCO3)CC1`, the figures for the inhibition in assay [1] and in assay [2] were -16.6% (inactive) and -8.72% (inactive), respectively.

As for `CC(=O)c1cccc(NC(=O)COc2cc3oc(=O)c(CC(C)O)c(C)c3cc2Cl)c1` (stereo unspecified), the inhibition in assay [1] is 28.4% (inactive); in assay [2], 22% (inactive).

For `CCOC(=O)C(=O)NNc1ccc(F)cc1`, the inhibition in assay [1] is -25.9% (inactive); in assay [2], -4.08% (inactive).

Consider `O=c1ccc2c(ccc3ncccc32)o1`, for which the inhibition in assay [1] is 18.8% (inactive); in assay [2], 8.67% (inactive).

On to `O=C(NCCC(=O)N1CCCC(C(F)(F)F)C1)c1ccc(Br)cc1` (stereo unspecified), for which the inhibition is -7.52% (inactive) in assay [1] and -9.82% (inactive) in assay [2].
